# Experimental data from PubChem BioAssay AID504834 (National Center for Advancing Translational Sciences (NCATS), 2011).
# The campaign covered roughly 320,000 compounds. About 22,000 (6.9%) were called active. About 27% were inconclusive and are not listed. Calls follow the shape of the dose curve; as a rule, active = well fitted inhibition curve with a large enough effect; inconclusive = small, poorly fitted or top-dose-only effect, or another doubt; inactive = no such curve, though single readings can be large or run the other way. For the sample, actives were picked, then their nearest neighbours and some compounds at random.
# Experiment: Primary qHTS for delayed death inhibitors of the malarial parasite plastid, 96 hour incubation
# Settings: P. falciparum luciferase reporter growth; series mostly up to 28.7 µM; activity change, negative = inhibition: at the top concentration
# Method in brief: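 Readout is luminescence from an integrated firefly luciferase in P. falciparum. Red cells, 2% hematocrit and 0.05% parasitemia final, were cultured with compound through two parasite generations (96 hours) at 37 C, 5% CO2.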
# % is scaled to controls: 0 for no effect and ±100 for the full control effect; potency is read from the fitted curve at half-maximal effect.
SMILES,"activity change, negative = inhibition",Potency
CC1CCN(c2c(NCc3ccc(C(=O)NCc4ccccc4)cc3)c(=O)c2=O)CC1,1.19% (inactive),–
CCOC(CNC(=O)C(=O)NCC(c1ccco1)N1CCN(c2ccc(OC)cc2)CC1)OCC (stereo unspecified),37.7% (inactive),–
Cc1ccc(S(=O)(=O)NCC(=O)N2CCOCCOCCOCCOCC2)cc1,12.9% (inactive),–
COc1ccc(C(=O)NCCn2nc(C)cc2C)cc1OC1CCN(C(C)=O)CC1,34.5% (inactive),–
CN(C)S(=O)(=O)c1ccc(C(=O)NCC(C)(C)N2CCOCC2)cc1,-13.6% (inactive),–
COc1ccc(OC)c(-c2csc(NC(=O)COC(=O)C3CC3)n2)c1,13.8% (inactive),–
CCOC(=O)c1sc2nc(C)[nH]c(=O)c2c1C,-1.31% (inactive),–
Cc1ccc(NC(=O)Nc2cc(-c3ccccc3)nn2C)cc1Cl,22.7% (inactive),–
CNC(=O)c1ccc(NC(=O)c2cccc(C(F)(F)F)c2)cc1,6.47% (inactive),–
O=C(O)CSc1ccc(S(=O)(=O)N2CCCC2)cn1,-27.2% (inactive),–
Cc1cc(C)cc(N(CCC#N)C(=O)CN2C(=O)NC3(CCCC3)C2=O)c1,13.1% (inactive),–
Nc1ccc(Cl)c(S(=O)(=O)Nc2ccccc2Cl)c1,4.92% (inactive),–
Cc1cccc(-c2c(NC(=O)c3ccco3)oc3ccc(Cl)cc3c2=O)c1,2.39% (inactive),–
C=CCc1c(C)nc2cc(-c3ccccc3)[nH]n2c1=O,20.7% (inactive),–
CC(=O)Nc1ccc(S(=O)(=O)Nc2ccc(N3CCOCC3)c(F)c2)cc1,-18.2% (inactive),–
Cc1ccc(S(=O)(=O)N2CCC(C(=O)NCC3CCCO3)CC2)cc1 (stereo unspecified),-25.5% (inactive),–
O=C(CSc1cccc[n+]1[O-])NCCCc1ccccc1,23.3% (inactive),–
COc1ccc(NC(=O)CSc2nncc(=O)n2N)cc1OC,8.56% (inactive),–
O=c1c2ccccc2c(-c2ccccc2)nn1Cc1ccccc1,-15.9% (inactive),–
O=C(c1cccnc1)N1CCN(S(=O)(=O)c2cccs2)CC1,–,inactive
Cc1nc2ccccc2cc1C(=O)N/N=C/c1ccc([N+](=O)[O-])cc1,14.4% (inactive),–
COc1ccc(S(=O)(=O)N2CCN(C(=O)N(C)C)C2C)cc1 (stereo unspecified),27.7% (inactive),–

SMILES,"activity change, negative = inhibition",Potency
Cc1cc(C)n(-c2ccc(NC(=O)C3CCCCN3C(=O)c3cccs3)cc2)n1 (stereo unspecified),33.4% (inactive),–
CCN(CC)Cc1c(C(=O)OC)nnn1-c1nonc1N,-0.231% (inactive),–
COc1ccc(CCNC(=O)COC(=O)Cc2cccc(F)c2)cc1,11.3% (inactive),–
Cc1nc(-c2ccc([N+](=O)[O-])cc2)c(-c2ccccc2)o1,35.4% (inactive),–
Cc1cccc(N(C)C(=O)c2cc(S(=O)(=O)N3CCCCC3)c[nH]2)c1,-0.248% (inactive),–
CCN1CCN(C(=O)N[C@@H](C(=O)N[C@@H]2C(=O)N3C(C(=O)O)=C(CSc4nnnn4C)CS[C@H]23)c2ccc(O)cc2)C(=O)C1=O,-3.93% (inactive),–
Fc1ccc(OCc2nn3c(Cn4nnc5ccccc54)nnc3s2)cc1,-28.1% (inactive),–
CCOc1cc(C2C(C(=O)OC(C)C)=C(C)NC3=C2C(=O)CCC3)cc([N+](=O)[O-])c1O (stereo unspecified),16.6% (inactive),–
CCOc1ccccc1N1CCN(C(=O)c2ccc3[nH]c(C)c(C)c3c2)CC1,0% (inactive),–
Nc1ccc(C(=O)Nc2ccccc2N)cc1,1.66% (inactive),–
O=C(CN(c1ccc2c(c1)OCCO2)S(=O)(=O)c1ccccc1)Nc1ccc2c(c1)OCO2,209% (inactive),–
CN(C)CCCN(C(=O)COc1ccccc1)c1nc2c(Cl)cccc2s1,50.2% (inactive),–
CCC1CCCCN1C(=S)Nc1ccc(SC(F)F)cc1 (stereo unspecified),-14.4% (inactive),–
O=C(CCc1ccc(S(=O)(=O)N2CCOCC2)cc1)Nc1ccc2ccccc2c1,–,5.22 µM (active)
COc1ccc(S(=O)(=O)N2CCCC2CNC(=O)C(=O)NC2CC2)cc1 (stereo unspecified),2.54% (inactive),–
Cc1ccc2nc(SCC(=O)Nc3cccc4ccccc34)nc(=O)n2c1,9.87% (inactive),–
CC(C)n1c(=O)c(C=Nc2ccc(Br)cc2)c(O)n(Cc2ccco2)c1=O,–,10.4 µM (active)
COc1ccc(C(O)(C2CCCCC2)C(CN2CCCC2)c2ccccc2)cc1 (stereo unspecified),-22.6% (inactive),–
CCc1nn(CC(=O)N2CCN(CC)CC2)c(=O)c2cccn12,40.8% (inactive),–
CCC(CC)C(=O)Nc1c2c(nn1-c1ccc(C)cc1)CS(=O)(=O)C2,-17.7% (inactive),–
CCCn1c(CCNc2nc(-c3ccc(OC)cc3)cs2)nc2ccccc21,–,11.7 µM (active)
COC(=O)[C@@H]1CC(O)CN1C(=O)C12CC3CC(CC(C3)C1)C2 (stereo partly specified),31.1% (inactive),–

SMILES,"activity change, negative = inhibition",Potency
CN(Cc1c(F)cccc1Cl)C(=O)CNC(=O)c1ccc2c(c1)OCO2,20.4% (inactive),–
O=C(CSc1ccc(-c2ccccc2)nn1)NCC1CCCO1 (stereo unspecified),30.6% (inactive),–
Cc1onc(NC(=O)c2ccc([N+](=O)[O-])o2)c1Br,–,5.86 µM (active)
C=CCSc1ccc(S(=O)(=O)N2CCN(C)CC2)cn1,0.0245% (inactive),–
CCn1c(SCC(=O)NC2=NCCS2)nnc1C(C)NC(=O)c1ccccc1F (stereo unspecified),19.2% (inactive),–
CNCC(O)CN1CCN(c2ccccc2OC)CC1 (stereo unspecified),23.6% (inactive),–
CCCNC(=O)OC[C@H]1O[C@H](CCO/N=C/[C@@H](NS(=O)(=O)c2ccc(C)cc2)[C@H](C)/C=C/CC(=O)OC)C=C[C@@H]1Oc1ccc(OC)cc1,–,7.38 µM (active)
COc1ccc(/C=C/C(=O)c2ccc(NS(=O)(=O)c3ccc(C)cc3)cc2)cc1O,–,11.7 µM (active)
N#C/C(=C\c1ccc(-c2cccc([N+](=O)[O-])c2)o1)C(=O)NCCN1CCOCC1,–,10.4 µM (active)
Cc1cc(OCCN2CCCC2)cc(C(C)C)c1,–,10.4 µM (active)
CCCn1nnc2sc3c(c2c1=O)CCC(C)C3 (stereo unspecified),–,11.7 µM (active)
Cc1c(Cl)cccc1NC(=O)NCCCN1CCCC1=O,-15.2% (inactive),–
CCCC(=O)Nc1ccc2c(c1)nc(CCNC(=O)c1ccco1)n2C,0% (inactive),–
CC(C)CNS(=O)(=O)c1ccc(C(=O)Nc2ccc3c(c2)OCO3)cc1,0.709% (inactive),–
Cc1cc(=O)oc2cc(OCCC[n+]3ccccc3)ccc12,–,4.65 µM (active)
O=C(/C=C/c1ccccc1)N/C(=C/c1ccccc1)C(=O)Nc1ccccc1O,42.9% (inactive),–
O=C(Nc1cccc(-c2nc3ccccc3[nH]2)c1)c1ccc(C(=O)Nc2cccc(-c3nc4ccccc4[nH]3)c2)cc1,–,0.37 µM (active)
CCOCCc1nn2c(=O)cc(CSCC(=O)Nc3cccc(C)c3C)nc2s1,43.5% (inactive),–
COc1cc(OC)c(-n2cc(-c3ccc(Cl)cc3)[nH]c2=O)cc1Cl,55.8% (inactive),–
O=c1[nH]c(SCc2cccc(F)c2)nc2ccccc12,-15.5% (inactive),–
COc1ccc(-c2nnc3n2CCCCC3)cc1,32.2% (inactive),–
COc1cc(OC)nc(N/N=C(\c2ccccc2)c2ccncc2)n1,–,5.22 µM (active)

SMILES,"activity change, negative = inhibition",Potency
Cc1cc(=O)n2nc(N3CCCC(C(=O)NCc4cccc(Cl)c4)C3)sc2n1 (stereo unspecified),-10.9% (inactive),–
Cc1nc2sc(C(=O)c3ccccc3)c(N)c2c2c1CCCC2,-45.8% (inactive),–
CC1CC(C)CN(C(=O)C2CC(=O)N(c3ccc(F)cc3)C2)C1 (stereo unspecified),20.3% (inactive),–
Cc1ccc2cc(/C=N/NC(=O)[C@@H]3CCCN3)c(Cl)nc2c1,20.5% (inactive),–
O=C(c1cc(-c2ccc(O)cc2)on1)N1CCOCC1,276% (inactive),–
COC(=O)c1ccc(C23CC4(C2)[C@H](CN(Cc2cccnc2)[C@@H]4c2ccccc2)C3c2ccc(Cl)nc2)cc1 (stereo partly specified),–,2.33 µM (active)
O=C(c1ccc(Cl)c(S(=O)(=O)N2CCCCC2)c1)N1CCCCCC1,5.22% (inactive),–
CCn1ccnc1CNC(=O)CC1C(=O)NCCN1Cc1ccc(F)cc1Cl (stereo unspecified),-5.79% (inactive),–
COc1ccc(CC(=O)N/N=C(\C)c2ccccn2)cc1,–,3.29 µM (active)
O=C(NC1C2CC3CC(C2)CC1C3)c1ccc(N2CCNCC2)c([N+](=O)[O-])c1 (stereo unspecified),12.4% (inactive),–
CN(Cc1ccccc1)CC(O)COc1ccc(CNCc2cc3ccccc3s2)cc1 (stereo unspecified),–,4.15 µM (active)
COc1cc(C(=S)NC2CCCCC2)ccc1O,–,4.15 µM (active)
COc1cccc(N2C(=O)C3CCCN3C2c2ccc(F)cc2)c1 (stereo unspecified),–,10.4 µM (active)
O=C(COC(=O)c1ccccc1)c1ccc2c(c1)OCCO2,123% (inactive),–
N#CC1(NC(=O)COC(=O)CSc2ccc(F)cc2)CCCCC1,17.6% (inactive),–
NS(=O)(=O)c1ccc(CCNC(=O)CNC(=O)Cc2ccccc2)cc1,12.5% (inactive),–
COc1cccc(CNC(=O)C2CCN(S(=O)(=O)c3cccc4cccnc34)CC2)c1,13.2% (inactive),–
COc1ccc(CNC(=O)C2CCN(S(C)(=O)=O)CC2)cc1,-5.46% (inactive),–
COc1ccccc1NC(=O)CCC(=O)OC(C)C(=O)c1ccccc1 (stereo unspecified),-3.12% (inactive),–
O=C1CCC(C(=O)N2CCC(O)(c3ccccc3)CC2)CN1CCc1ccccc1 (stereo unspecified),31.1% (inactive),–
CC1C(=O)N(Cc2ccccc2)c2ccccc2N1C(=O)c1ccccc1 (stereo unspecified),34.9% (inactive),–
O=C(CCc1ccccc1)Nc1cccc(-c2nnc(-c3ccco3)o2)c1,-9.05% (inactive),–

SMILES,"activity change, negative = inhibition",Potency
COc1ccc(NS(=O)(=O)c2cc(NC(=O)/C=C/c3cc(OC)c(OC)c(OC)c3)ccc2N2CCCCC2)cc1,–,2.08 µM (active)
CCOCCn1c(-c2ccccc2)nc2ccccc21,4.72% (inactive),–
Cc1ccc(N(C(=O)c2snc(C(N)=O)c2N)C(C(=O)NCC2CCCO2)c2c[nH]c3ccccc23)cc1 (stereo unspecified),0% (inactive),–
O=C(CSc1nnc(-c2ccccc2O)o1)NC1CCCCC1,64.5% (inactive),–
Cc1c(Br)c([N+](=O)[O-])nn1CC(=O)Nc1sc2c(c1C(=O)OC(C)C)CCC(C)C2 (stereo unspecified),412% (inactive),–
O=C(CN1C(=O)NC2(CCCC2)C1=O)NCC1CCCO1 (stereo unspecified),10.6% (inactive),–
CC(Cc1ccccc1)C(=O)N(C)Cc1ccccc1 (stereo unspecified),1.33% (inactive),–
CCOc1ccc(S(=O)(=O)NCCC(=O)NCC(C)(C)N2CCOCC2)cc1,20.6% (inactive),–
O=C(O)CCn1c(Cc2ccccc2)nc2ccccc21,-16.9% (inactive),–
CCC1CCCCN1C(=O)CSc1nc2c(c(=O)n1C)SC(C)C2 (stereo unspecified),–,1.47 µM (active)
c1ccc(CSCCc2ccncc2)cc1,40.8% (inactive),–
CCOC(=O)c1c(-c2ccc(C)cc2)csc1/N=C(\C)C1=C(O)c2ccccc2C1=O,-6.18% (inactive),–
COc1ccc(C2CC(c3ccccc3)=NN2C(=O)COC(=O)COc2ccccc2)cc1 (stereo unspecified),23.8% (inactive),–
CCn1ccnc1CN(C)C(=O)c1cc(COc2ccc(Cl)cc2OC)on1,–,3.7 µM (active)
O=C(Cc1cccc2ccccc12)NNC(=O)Nc1ccc(Cl)cc1,0.722% (inactive),–
CCCN1C2CCCC1CC(NC(=O)NC13CC4CC(CC(C4)C1)C3)C2 (stereo unspecified),-27.6% (inactive),–
CCn1cc(C(=O)NCc2ccc3c(c2)OCO3)c2cc(OC)c(OC)cc2c1=O,12% (inactive),–
CC(=O)c1ccc(NC(=O)CCNS(=O)(=O)c2cc(Br)cnc2N)cc1,20.4% (inactive),–
